Rows were chosen to be rich in hits. Some 9.2% of all compounds tested hit in one or more screens of this group.
ELG1 genotoxic = genotoxicity induction in ELG1-luciferase HEK293T cells; Potency, µM (top dose mostly 46 µM), actives largely listed as activators; 330,000 compounds, 1.3% hits; HEK293T ELG1-luciferase reporter, luminescence, 16 h; also: nearly all actives have a fitted effect of over 60% in size
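After overnight (16 hr) compound treatment at 37 °C, ELG1-luciferase HEK293T cells were lysed with ONE-Glo; luminescence quantified 30 min later at room temperature.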
Rab9 prom act = activates the Rab9 promoter; Huh7 Rab9 promoter-luciferase reporter, luminescence, 24 h; Potency, µM (series often up to 9.22 µM), most hits filed as activators; 320,000 compounds, 2.8% hits; AID 485297; also: nearly all actives have a fitted effect of over 60% in size
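Cells were plated at 1500 per well in reduced-serum medium with 10% FBS and left 2 h. Compound in DMSO was then added for 24 h at 37 °C. Reporter signal was read by luminescence after 10 min with luciferase detection reagent.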
FLuc modulator = counter-screen for miR-21 project: firefly luciferase inhibitors or activators | AID 588342 | purified FLuc, Km substrates, luminescence inhibition | Potency, µM (series often up to 57.5 µM), actives largely listed as inhibitors | P08659 | 360,000 compounds, 6.9% hits; also: nearly all actives have a fitted effect of over 55% in size
Target sequence (P08659 whole entry, looked up): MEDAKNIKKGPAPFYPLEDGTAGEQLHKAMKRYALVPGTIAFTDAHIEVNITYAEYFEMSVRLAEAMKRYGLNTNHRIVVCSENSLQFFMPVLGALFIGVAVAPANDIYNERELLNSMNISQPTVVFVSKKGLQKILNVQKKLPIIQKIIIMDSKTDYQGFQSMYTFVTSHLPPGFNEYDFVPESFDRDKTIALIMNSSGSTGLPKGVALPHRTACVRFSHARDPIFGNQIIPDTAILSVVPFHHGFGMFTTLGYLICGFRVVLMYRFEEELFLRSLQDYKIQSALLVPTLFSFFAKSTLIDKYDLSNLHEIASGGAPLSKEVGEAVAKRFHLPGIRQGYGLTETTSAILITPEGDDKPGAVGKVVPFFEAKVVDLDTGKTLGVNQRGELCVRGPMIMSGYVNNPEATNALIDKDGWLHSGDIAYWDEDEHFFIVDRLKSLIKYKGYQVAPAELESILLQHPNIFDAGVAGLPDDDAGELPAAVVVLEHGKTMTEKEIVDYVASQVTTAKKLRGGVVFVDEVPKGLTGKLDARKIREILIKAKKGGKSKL
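Purified P. pyralis luciferase (10nM final) with 10uM D-luciferin and 10uM ATP (Km levels) in 50mM Tris acetate pH 7.5, 10mM Mg acetate, 0.01% Tween-20, 0.05% BSA; qHTS 6-point titration, ~60 µM downward; luminescence read.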
ELG1 repair inh = ELG1-dependent DNA repair inhibition. 330,000 compounds, 2.3% hits. HEK293T ELG1-luciferase reporter, luminescence, 16 h; DNA damage induced by 5-fluorouridine. Potency, µM (series often up to 46.1 µM), most hits filed as inhibitors. AID 504467; also: nearly all actives have a fitted effect of over 55% in size
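In this reporter screen, reduction of luminescence relative to DMSO vehicle indicated activity. Compounds and 5-fluorouridine were added together to 2,000 cells per well, incubated for 16 hr at 37 °C, then developed with ONE-Glo.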
NPC1 promoter act = activates the NPC1 promoter. 320,000 compounds, 2.4% hits. Huh7 NPC1 promoter luciferase reporter, 24 h. Potency, µM (top dose mostly 9.22 µM), actives largely listed as activators; also: nearly all actives have a fitted effect of over 60% in size
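Cells: Huh7 expressing luciferase under the NPC1 promoter, 1500/well. Seeded 2 h, compound added, incubated 24 h at 37 °C. Luciferase reagent, 10 min ambient, then luminescence.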
SMN2 splice up = enhancers of SMN2 splice variant expression; HEK293 SMN2-luciferase splicing reporter, luminescence, 30-36 h; Potency, µM (top dose mostly 46.1 µM), actives largely listed as activators; 210,000 compounds, 2.8% hits; AID 1458; also: nearly all actives have a fitted effect of over 55% in size
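HEK293 cells carry an SMN2 […]–luciferase reporter in which exon 7 inclusion puts luciferase in frame. Cells were plated 10-12 h before compound addition, then incubated 30-36 h at 37C. ONE-Glo luminescence was read; sodium butyrate at 4.5 mM final served as control.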
Hits are given with their value. Calls follow the shape of the dose curve; as a rule, active = well fitted curve in the direction sought with a large enough effect; inconclusive = small, poorly fitted or top-dose-only effect, or another doubt; inactive = no such curve, though single readings can be large; an effect the other way counts as inactive or inconclusive.

What do the screens show for `Cc1cc(NCc2ccccc2Cl)n2cnnc2n1`?
FLuc modulator: inactive; SMN2 splice up: inactive

Results for CCOc1ccc(CNC(=O)c2ccc(NC(=O)N3CCCCc4ccccc43)cc2)cc1OC ?
FLuc modulator: inactive

How did O=c1oc2ccccc2cc1-c1cn2cc(Cc3ccccc3F)sc2n1 do in these assays?
FLuc modulator: 0.34µM; SMN2 splice up: inactive

What do the screens show for `Cn1nc(C(F)(F)F)c(C#N)c1N1CCN(c2ccc(F)cc2)CC1`?
ELG1 genotoxic: inactive; Rab9 prom act: inactive; FLuc modulator: inactive; ELG1 repair inh: 10.3µM; NPC1 promoter act: inactive; SMN2 splice up: inactive

How did Cc1nc2sc3c(c2c(=N)n1N)CCCC3 do in these assays?
ELG1 genotoxic: inactive; Rab9 prom act: inactive; FLuc modulator: inactive; ELG1 repair inh: inactive; NPC1 promoter act: inactive; SMN2 splice up: inactive

What do the screens show for `Cc1nc2ccccc2nc(C)c1=NOCc1ccc(C#N)cc1`?
ELG1 genotoxic: inactive; Rab9 prom act: inactive; FLuc modulator: inactive; ELG1 repair inh: inactive; NPC1 promoter act: inactive; SMN2 splice up: inactive

What do the screens show for `CCc1ccc2oc(-c3ccc(C)c(NC(=O)c4cc([N+](=O)[O-])ccc4N4CCOCC4)c3)nc2c1`?
FLuc modulator: 1.7µM; SMN2 splice up: inactive

What do the screens show for `Cc1ccc(NC(=S)NCc2ccc(Cl)cc2)c(OC(F)F)c1`?
ELG1 genotoxic: inactive; Rab9 prom act: inactive; FLuc modulator: inactive; ELG1 repair inh: inactive; NPC1 promoter act: inactive

What do the screens show for `C=CCn1c(SCc2c(C(=O)OC)sc(N)c2C(=O)OC)nnc1-c1ccc(Br)cc1`?
ELG1 genotoxic: inactive; Rab9 prom act: inactive; FLuc modulator: inactive; ELG1 repair inh: inconclusive; NPC1 promoter act: inactive; SMN2 splice up: inactive

What do the screens show for `O=C(O)c1ccccc1C(=O)Nc1nc(-c2ccc3ccccc3c2)cs1`?
ELG1 genotoxic: inactive; Rab9 prom act: inconclusive; FLuc modulator: 17µM; ELG1 repair inh: inconclusive; NPC1 promoter act: inactive

Results for CC(C)N1CCNCC1 ?
ELG1 genotoxic: inactive; Rab9 prom act: inactive; FLuc modulator: inactive; ELG1 repair inh: inactive; NPC1 promoter act: inactive

Results for COc1cc(C(=O)N2CCN(c3ncnc4sc(C)c(C)c34)CC2)cc(OC)c1OC ?
ELG1 genotoxic: inactive; Rab9 prom act: inactive; FLuc modulator: inactive; ELG1 repair inh: 6.5µM; NPC1 promoter act: inactive

Results for COc1cc(CNC(=O)c2cc(C(=O)NCc3cc(OC)cc(OC)c3)n(C)n2)cc(OC)c1 ?
ELG1 genotoxic: inactive; Rab9 prom act: inactive; FLuc modulator: inactive; ELG1 repair inh: 21µM; NPC1 promoter act: inactive

What do the screens show for `NS(=O)(=O)c1ccc(CCNC(=O)COC(=O)CCc2ccccc2)cc1`?
ELG1 genotoxic: inactive; Rab9 prom act: inactive; FLuc modulator: inactive; ELG1 repair inh: inactive; NPC1 promoter act: inactive; SMN2 splice up: inactive

How did COc1cccc(CNS(=O)(=O)c2cc(CN3C(=O)c4cccnc4C3=O)ccc2OC)c1 do in these assays?
ELG1 genotoxic: inactive; Rab9 prom act: inconclusive; FLuc modulator: inactive; ELG1 repair inh: inconclusive; NPC1 promoter act: inactive

How did Cc1cccc(N2CC(C(=O)Nc3nnc(SCC(=O)N4CCOCC4)s3)CC2=O)c1 (stereo not drawn) do in these assays?
ELG1 genotoxic: inactive; Rab9 prom act: inactive; FLuc modulator: inactive; ELG1 repair inh: inactive; NPC1 promoter act: inactive

Results for N/C(=N\OC(=O)COc1ccc(Br)cc1Cl)c1cccnc1 ?
ELG1 genotoxic: inconclusive; Rab9 prom act: inconclusive; FLuc modulator: 8.49µM; ELG1 repair inh: inconclusive; NPC1 promoter act: inconclusive; SMN2 splice up: 17.8µM

How did CCOC(=O)N1CCC(N2Cc3cccc(C(=O)NCc4ccccn4)c3C2=O)CC1 do in these assays?
ELG1 genotoxic: inactive; Rab9 prom act: inactive; FLuc modulator: inactive; ELG1 repair inh: inactive; NPC1 promoter act: inactive; SMN2 splice up: inactive

What do the screens show for `C=CCN(C(=O)CCc1ccccc1OC)c1nc(-c2ccc(S(C)(=O)=O)cc2)cs1`?
ELG1 genotoxic: inactive; Rab9 prom act: inactive; FLuc modulator: inactive; ELG1 repair inh: inconclusive; NPC1 promoter act: inactive

How did O=C(Nc1ccc2[nH]c(=S)sc2c1)Nc1ccccc1F do in these assays?
ELG1 genotoxic: 0.58µM; Rab9 prom act: 0.13µM; FLuc modulator: 21µM; ELG1 repair inh: inconclusive; NPC1 promoter act: 0.11µM

Results for CCOC(=O)C1CCN(c2c(Nc3ccc4c(c3)OCCO4)c(=O)c2=O)CC1 ?
ELG1 genotoxic: inconclusive; Rab9 prom act: inactive; FLuc modulator: 21µM; ELG1 repair inh: inconclusive; NPC1 promoter act: inactive; SMN2 splice up: inactive

How did O=C(CSc1ncnc2ccccc12)Nc1ccc2c(c1)OCCO2 do in these assays?
ELG1 genotoxic: inactive; Rab9 prom act: inactive; FLuc modulator: 16.9µM; ELG1 repair inh: inactive; NPC1 promoter act: inactive; SMN2 splice up: inactive

How did CC(C)c1ccc(C(=O)Nc2ccc(CN3CCOCC3)cc2)cc1 do in these assays?
ELG1 genotoxic: inactive; Rab9 prom act: inactive; FLuc modulator: 11µM; ELG1 repair inh: inactive; NPC1 promoter act: inactive

Results for CC(=O)Nc1ccc2nc(SCc3ccccc3)sc2c1 ?
FLuc modulator: 13.5µM

Results for COc1cc(/C=C/C(=O)c2ccc([N+](=O)[O-])o2)ccc1O ?
ELG1 genotoxic: inconclusive; Rab9 prom act: inactive; FLuc modulator: inconclusive; ELG1 repair inh: inconclusive; NPC1 promoter act: inactive

Results for O=C(Nc1ccccc1)Nc1ccc2nnsc2c1 ?
ELG1 genotoxic: inactive; Rab9 prom act: 4µM; FLuc modulator: 7.6µM; ELG1 repair inh: inconclusive; NPC1 promoter act: inconclusive

How did Cc1ccc(CN2CCN(CC(C)C)C(CCO)C2)s1 (stereo not drawn) do in these assays?
ELG1 genotoxic: inconclusive; Rab9 prom act: inconclusive; FLuc modulator: 17µM; ELG1 repair inh: inconclusive; NPC1 promoter act: inactive

What do the screens show for `Cc1nn(C(C)C)c(C)c1CN1CCC(C(=O)Nc2cccc(-c3cccc(F)c3)c2)CC1`?
ELG1 genotoxic: inactive; Rab9 prom act: inactive; FLuc modulator: inactive; ELG1 repair inh: inactive; NPC1 promoter act: inactive

How did COc1ccc(/C=C/C(=O)NC(=S)N2CCN(c3ccccc3OC)CC2)cc1 do in these assays?
ELG1 genotoxic: inactive; Rab9 prom act: inconclusive; FLuc modulator: inconclusive; ELG1 repair inh: inconclusive; NPC1 promoter act: 4µM

Results for COc1cccc(Nc2ncnc3onc(-c4ccccc4OC)c23)c1 ?
ELG1 genotoxic: inactive; Rab9 prom act: inactive; FLuc modulator: inactive; ELG1 repair inh: inactive; NPC1 promoter act: inactive

How did NC(=O)c1cnn(-c2cccc(Cl)c2)c1N do in these assays?
ELG1 genotoxic: inactive; Rab9 prom act: inactive; FLuc modulator: inactive; ELG1 repair inh: inactive; NPC1 promoter act: inactive

How did COc1cc(C=O)ccc1OCc1ccncc1 do in these assays?
ELG1 genotoxic: inactive; Rab9 prom act: inactive; FLuc modulator: inconclusive; ELG1 repair inh: inactive; NPC1 promoter act: inactive
